Assay outcomes deposited in PubChem by National Center for Advancing Translational Sciences (NCATS).
Only some compounds are listed: those with a hit (about 21% of all), similar ones and a draw of the others.
HCMV inh: inhibitors of human cytomegalovirus. 410,000 tested, 4.5% active. AID 1259415. activity change, negative = inhibition, % at 57.5 µM. HFF cells, HCMV-luciferase reporter, 72 h; active compounds read low; in the data active means activity change below about -60%; inconclusive means no clear call, values can overlap the other calls; inactive means above about -39%
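Two-dose cell screen: HFF monolayers treated with compounds and infected with luciferase-expressing HCMV at 1 PFU/cell, 72 h at 37C, then lysed for luciferase measurement.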
Pf growth 96h: P. falciparum growth inhibition at 96 hour, primary screen for plastid delayed-death inhibitors. 320,000 tested, 6.9% active. P. falciparum luciferase reporter growth, 96 h. Potency, µM (doses to about 28.7 µM), hits mostly inhibitors
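Luminescence readout: decreased luciferase signal marks inhibited growth of reporter-expressing P. falciparum in infected red cells (2% hematocrit, 0.05% parasitemia final), exposed to compound two generations (96 h, 37 C, 5% CO2).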
Pf growth 48h: P. falciparum growth inhibition at 48 hours (one generation); P. falciparum luciferase growth in erythrocytes, 48 h; Potency, µM (highest dose often 28.7 µM), usual class: inhibitors; 310,000 tested, 5.9% active
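In quantitative HTS format, infected erythrocytes bearing luciferase-reporter parasites were treated for a single generation at 37 C. Luminescence after adding detection reagent served as the growth measure.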
CHX counter: counter-screen hit for Shiga toxin inhibitors, cycloheximide; max response, %; 300,000 tested, 12% active; cell reporter, cycloheximide protein synthesis inhibition counterscreen; AID 2314; in the data active means max response mostly above about 13%, no sharp cut-off; inactive means mostly below about 14%; further: read at 38.3 µM for the half of the compounds with a filed dose
HCV inh: HCV inhibition | Huh7.5.1 HCVcc-Cre infection, luciferase reporter, 44 h | Potency, µM (series often up to 41.8 µM), hits mostly inhibitors | 340,000 tested, 3.4% active
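Seed cells (1,000/well) for 4 h; treat with compound and infect with HCVcc-Cre, moi about 0.5. Incubate 44 h, then detect luciferase activity.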
Shiga toxin inh: inhibitors of Shiga toxin in Vero cells | Vero cells, Shiga toxin protein synthesis inhibition reporter | inhibition, % at 38.7 µM | 290,000 tested, 9.2% active; in the data active means inhibition mostly above about 28%, no sharp cut-off; inactive means mostly below about 43%
A number is an active result; n = inactive; u = inconclusive; x = no result shown; [ ] = dose if it differs, or a comment. Unless noted, the call rests on the fitted dose curve; in most records, active means well fitted inhibition curve with a large enough effect; inconclusive means small, poorly fitted or top-dose-only effect, or another doubt; inactive means no such curve, though single readings can be large or run the other way.

SMILES	HCMV inh	Pf growth 96h	Pf growth 48h	CHX counter	HCV inh	Shiga toxin inh
O=c1[nH]cc(F)c(=O)[nH]1	u	4.7µM	6.6µM	n	n[8.37 µM]	n
COc1c2ccoc2nc2c(OC)cccc12	n	n	x	n	n	44.5
CCN(CC(=O)NCc1cccs1)C(=O)c1cccc(S(=O)(=O)Nc2ccc(C)cc2)c1	n	n	n	x	n	x
Cc1ccc(CNC(=O)C2CC3Cn4c(nc5cc(Cl)c(Cl)cc54)C3N2C)o1 (centres undefined)	n	n	n	n	n	n
C=CCn1cc(C(=O)N2CCc3ccccc3C2)c(=O)c2cc(S(=O)(=O)N(CC)CC)ccc21	-67.4	n	u	n	n	n
Cn1c(=O)c2cc(S(=O)(=O)Nc3cccc(F)c3)ccc2n(C)c1=O	n	15µM	x	n	u	n
O=C(NC1CC(=O)N(c2ccc(F)cc2)C1)c1ccc2c(c1)OCO2 (centres undefined)	n	x	x	x	x	x
Cc1ccccc1NC(=O)CN1CCC(n2nnc3ccccc32)CC1	n	n	u	n	n	n
C=C(C)COc1ccc(-c2[nH]ncc2Oc2ccccc2OC)c(O)c1	n	n	13µM	n	u	n
CC(C)Oc1ccc(CNC(=O)Cn2nc(N3CCN(c4ccccc4)CC3)ccc2=O)cc1	n	x	x	x	x	x
Cc1cccc(C(=O)Nc2nnc(SCC(=O)NCc3ccco3)s2)c1	n	x	x	x	n	x
O=C(c1ccccc1F)c1cn(Cc2ccc(F)cc2)c2ccccc12	n	7.4µM	n	n	n	n
Fc1ccc(CNc2nc(-c3ccc(Cl)cc3)cc(C(F)(F)F)n2)cc1	n	x	x	x	x	x
COC(=O)c1cccc(COC(=O)c2ccc(N(C)C)cc2)c1	n	n	n	n	n	n
Nc1nc2cc(S(=O)(=O)N3CCOCC3)ccc2o1	n	x	x	x	n	x
CCCc1cc(NCc2ccccn2)n2nc(C)c(-c3ccccc3)c2n1	-94.6	13.1µM	2.62µM	n	u	n
Cc1ccccc1Cn1c(C)c(C(=O)NCC(C)C)sc1=O	n	x	x	x	x	x
CN=C1S/C(=C\c2ccc(OCC(=O)OC)c(OC)c2)C(=O)N1C	n	n	n	13	n	x
N#C/C(=C(/O)COC(=O)c1cccnc1Cl)c1nc2ccccc2[nH]1	n	n	n	n	n	n
Cc1ccc(-c2ccc(CCC(=O)O)n2-c2ccc(C(=O)O)cc2)cc1	n	n	n	n	n	n
CCOc1ccc(CNc2ccc(N3CCN(Cc4ccccc4)CC3)cc2)cc1	n	9.3µM	n	n	10µM	n
CCn1c(=NC(=O)c2cccc(N3C(=O)CCC3=O)c2)sc2c(C)ccc(OC)c21	n	n	n	n	n	n
Cc1ccc(NCSc2ccc(Cl)cc2)cc1	n	x	x	x	10µM	x
Cc1noc(C)c1-c1ccc2ncnc(NCc3ccc4c(c3)OCO4)c2c1	x	x	x	n	x	n
Cc1cccc(-c2cc3nc(-c4ccccc4)cc(N4CCC5(CC4)OCCO5)n3n2)c1	n	n	u	n	u	n
SMILES	HCMV inh	Pf growth 96h	Pf growth 48h	CHX counter	HCV inh	Shiga toxin inh
O=C(Nc1nc(-c2ccc(Oc3ccccc3)cc2)cs1)C1=COCCO1	-64	n	n	n	u	n
COCCNC(=O)CCC(=O)N1Cc2cccc(OC)c2Oc2ncccc21	n	x	x	x	x	x
O=C(NCCc1ccc(Cl)cc1)c1ccc(CSCc2ccc(Cl)cc2)o1	n	x	x	x	x	x
O=C(CCN1C(=O)/C(=C/c2ccccc2)SC1=S)NNC(=O)c1ccncc1	u	n	n	n	n	n
CCc1ccc(S(=O)(=O)/N=C2\C=CC(=O)c3ccccc32)cc1	x	u	2.3µM	n	x	n
CCOC(=O)c1cnn(-c2ccc(C)cc2)c1N	n	n	x	32.8	n	74.9
CC(C)NC(=O)C1(O)c2ccccc2NC(=O)N1c1ccc(Cl)c(Cl)c1 (centres undefined)	n	10.4µM	n	n	n	n
FC(F)(F)c1cccc(Sc2nc(-c3ccccc3)nnc2C(F)(F)F)c1	n	u	11.7µM	n	n	n
O=C(COC(=O)CNS(=O)(=O)c1cccc(F)c1)NCCc1ccccc1	n	n	u	x	n	x
CCCCCCCNC(=O)C1(CC2CC(c3ccccc3)=NO2)CCN(C(=O)c2ccccc2)CC1 (centres undefined)	n	9.3µM	12µM	x	u	x
CCCCN(CCCC)C(=O)CSc1nnc(-c2cc(OC)c(OC)c(OC)c2)o1	n	x	u	n	u	n
Cc1cc(C)nc(NC(=O)C2c3ccccc3Oc3ccccc32)n1	n	u	n	n	u	n
CCOc1ccc(CN2CCN(c3ncnc4sc5c(c34)CC(C)CC5)CC2)cc1 (centres undefined)	n	x	x	x	x	x
COC(=O)CCC(=O)OC1(C)C(=O)C=C2C=C(C3CC3)N(Cc3ccccc3)C=C2C1=O (centres undefined)	n	u	u	n	n	n
CCCCC(=O)Nc1ccc(C(=O)Nc2ccc3c(c2)OCO3)cc1	n	x	n	n	u	n
O=C(O)CCC(=O)Nc1ccc(Br)cc1C(=O)c1ccc(Cl)cc1	n	n	n	n	n	n
NC(=O)C1CCN(c2ncnc3c2cnn3-c2ccccc2)CC1	n	x	x	x	x	x
CCOC(=O)Nc1ccc2c(c1)N(C(=O)N(CC)CC)c1ccccc1CC2	n	u	12µM	n	n	n
O=C(CN1CCN(c2ccccn2)CC1)Nc1ccc(Cl)c(C(F)(F)F)c1	n	n	n	n	n	n
Cc1cc(Cl)ccc1OC(C)C(=O)Nc1ccccc1N1CCOCC1 (centres undefined)	n	x	7.4µM	n	10µM	n
CCCOc1ccccc1/C=C1\SC(N)=NC1=O	-64	12µM	u	n	n	n
COc1cccc(/C(N)=N/OC(=O)Cc2ccccc2[N+](=O)[O-])c1	n	u	n	27	n	113
N#Cc1ccc(S(=O)(=O)N2CCN(c3ncccn3)CC2)cc1	n	u	u	n	n	n
c1ccc2c(-c3c[nH]c4ccccc34)c3ccccc3nc2c1	-91	3.7µM	u	n	u	n
FC(F)(F)c1ccccc1-n1c(-c2cnccn2)n[nH]c1=S	n	n	n	41	n	53
CCOC(=O)c1nn(-c2ccc(C)c(C)c2)cc1O	n	x	n	42.3	n	93.7
CN(C)/C=N/c1ncc(C(=O)c2ccc(Cl)cc2Cl)s1	-61	u	u	n	u	n
CCCN1CNC(=S)N(c2ccccc2C)C1	u	n	n	n	n	n
CC(C)C(NC(=O)CN(c1ccc2c(c1)OCCO2)S(=O)(=O)c1ccccc1)C(C)C	-60.5	x	x	x	n	x
Cc1ccc(-c2nc(C3CCN(S(=O)(=O)c4ccc(C(C)(C)C)cc4)CC3)no2)cc1	-98	2.9µM	x	n	n	n
